From PubChem BioAssay AID1159580 (chemical genetic matrix, 2015)
Out of some 5,500 compounds screened, about 2,000 (36%) were called active. Inconclusive results (about 18%) are left out. Cut-off read from the data, not from the text of the source: active = normalized growth mostly below about 0.91 (no sharp cut-off); inconclusive = no clear call, values can overlap the other calls; inactive = mostly above about 0.92. The list shows a part of the results.

Test: chemical genetic growth profiling, strain panel (AID 1159580);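 note: tested at 20 µM; growth read once vehicle control cultures reached saturation at 30 °C; 1 = growth at the plate median or of vehicle wells; lower values mean less growth of the strain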
Conditions: growth OD
[1] = S. cerevisiae deletion strains, locus YBR021W, strain FUR4, stronger effect = lower value
[2] = S. cerevisiae deletion strains, locus YBR229C, strain ROT2, stronger effect = lower value
[3] = S. cerevisiae deletion strains, locus YCL029C, strain bik1, stronger effect = lower value
[4] = S. cerevisiae deletion strains, locus YDL035C, strain GPR1, stronger effect = lower value
[5] = S. cerevisiae deletion strains, locus YDL074C, strain BRE1, stronger effect = lower value
[6] = S. cerevisiae deletion strains, locus YDL101C, strain DUN1, stronger effect = lower value
[7] = S. cerevisiae deletion strains, locus YDL134C, strain PPH21, stronger effect = lower value
[8] = S. cerevisiae deletion strains, locus YDL185W, strain tfp1, stronger effect = lower value
[9] = S. cerevisiae deletion strains, locus YDL192W, strain arf1, stronger effect = lower value
[10] = S. cerevisiae deletion strains, locus YDR101C, strain arx1, stronger effect = lower value
[11] = S. cerevisiae deletion strains, locus YDR162C, strain NBP2, stronger effect = lower value
[12] = S. cerevisiae deletion strains, locus YDR318W, strain mcm21, stronger effect = lower value
[13] = S. cerevisiae deletion strains, locus YDR388W, stronger effect = lower value
[14] = S. cerevisiae deletion strains, locus YDR502C, strain sam2, stronger effect = lower value
[15] = S. cerevisiae deletion strains, locus YEL061C, strain CIN8, stronger effect = lower value
[16] = S. cerevisiae deletion strains, locus YER110C, stronger effect = lower value
[17] = S. cerevisiae deletion strains, locus YER155C, strain BEM2, stronger effect = lower value
[18] = S. cerevisiae deletion strains, locus YER167W, strain BCK2, stronger effect = lower value
[19] = S. cerevisiae deletion strains, locus YGL078C, strain dbp3, stronger effect = lower value
[20] = S. cerevisiae deletion strains, locus YGL086W, strain mad1, stronger effect = lower value
[21] = S. cerevisiae deletion strains, locus YGL248W, strain PDE1, stronger effect = lower value
[22] = S. cerevisiae deletion strains, locus YGR078C, strain PAC10, stronger effect = lower value
[23] = S. cerevisiae deletion strains, locus YGR135W, strain pre9, stronger effect = lower value
[24] = S. cerevisiae deletion strains, locus YGR252W, strain gcn5, stronger effect = lower value
[25] = S. cerevisiae deletion strains, locus YHR030C, strain SLT2, stronger effect = lower value
[26] = S. cerevisiae deletion strains, locus YHR079C, strain IRE1 (second series), stronger effect = lower value
[27] = S. cerevisiae deletion strains, locus YHR094C, strain hxt1, stronger effect = lower value
[28] = S. cerevisiae deletion strains, locus YHR129C, strain ARP1, stronger effect = lower value
[29] = S. cerevisiae deletion strains, locus YHR200W, strain rpn10, stronger effect = lower value
[30] = S. cerevisiae deletion strains, locus YIL066C, strain RNR3, stronger effect = lower value
[31] = S. cerevisiae deletion strains, locus YIL073C, strain SPO22, stronger effect = lower value
[32] = S. cerevisiae deletion strains, locus YIL125W, strain kgd1, stronger effect = lower value
[33] = S. cerevisiae deletion strains, locus YIR030C, strain dcg1, stronger effect = lower value
[34] = S. cerevisiae deletion strains, locus YJL095W, strain BCK1, stronger effect = lower value
[35] = S. cerevisiae deletion strains, locus YJL134W, strain LCB3, stronger effect = lower value
[36] = S. cerevisiae deletion strains, locus YJL168C, strain set2, stronger effect = lower value
[37] = S. cerevisiae deletion strains, locus YJL187C, strain SWE1 (second series), stronger effect = lower value
[38] = S. cerevisiae deletion strains, locus YJR043C, strain POL32, stronger effect = lower value
[39] = S. cerevisiae deletion strains, locus YJR075W, strain HOC1, stronger effect = lower value
[40] = S. cerevisiae deletion strains, locus YKL009W, strain mrt4, stronger effect = lower value
[41] = S. cerevisiae deletion strains, locus YKL068W, stronger effect = lower value
[42] = S. cerevisiae deletion strains, locus YKL085W, strain MDH1 (second series), stronger effect = lower value
[43] = S. cerevisiae deletion strains, locus YKL085W, strain MDH1, stronger effect = lower value
[44] = S. cerevisiae deletion strains, locus YKL190W, strain CNB1, stronger effect = lower value
[45] = S. cerevisiae deletion strains, locus YKR001C, strain vps1, stronger effect = lower value
[46] = S. cerevisiae deletion strains, locus YLR039C, strain RIC1, stronger effect = lower value
[47] = S. cerevisiae deletion strains, locus YLR058C, strain SHM2, stronger effect = lower value
[48] = S. cerevisiae deletion strains, locus YLR102C, strain apc9, stronger effect = lower value
[49] = S. cerevisiae deletion strains, locus YLR262C, strain YPT6, stronger effect = lower value
[50] = S. cerevisiae deletion strains, locus YLR268W, strain sec22, stronger effect = lower value
[51] = S. cerevisiae deletion strains, locus YLR330W, strain CHS5, stronger effect = lower value
[52] = S. cerevisiae deletion strains, locus YLR342W, strain FKS1 (second series), stronger effect = lower value
[53] = S. cerevisiae deletion strains, locus YLR371W, strain rom2, stronger effect = lower value
[54] = S. cerevisiae deletion strains, locus YLR418C, strain cdc73, stronger effect = lower value
[55] = S. cerevisiae deletion strains, locus YML016C, strain PPZ1, stronger effect = lower value
[56] = S. cerevisiae deletion strains, locus YML032C, strain rad52, stronger effect = lower value
[57] = S. cerevisiae deletion strains, locus YML124C, strain tub3, stronger effect = lower value
[58] = S. cerevisiae deletion strains, locus YMR078C, strain ctf18, stronger effect = lower value
[59] = S. cerevisiae deletion strains, locus YMR223W, strain ubp8, stronger effect = lower value
[60] = S. cerevisiae deletion strains, locus YMR263W, strain SAP30, stronger effect = lower value
[61] = S. cerevisiae deletion strains, locus YMR307W, strain GAS1, stronger effect = lower value
[62] = S. cerevisiae deletion strains, locus YNL067W, strain RPL9B, stronger effect = lower value
[63] = S. cerevisiae deletion strains, locus YNL128W, strain TEP1, stronger effect = lower value
[64] = S. cerevisiae deletion strains, locus YNL153C, strain GIM3, stronger effect = lower value
[65] = S. cerevisiae deletion strains, locus YNL233W, strain BNI4, stronger effect = lower value
[66] = S. cerevisiae deletion strains, locus YNL250W, strain rad50, stronger effect = lower value
[67] = S. cerevisiae deletion strains, locus YNL271C, strain bni1, stronger effect = lower value
[68] = S. cerevisiae deletion strains, locus YNL298W, strain CLA4, stronger effect = lower value
[69] = S. cerevisiae deletion strains, locus YNL307C, strain MCK1, stronger effect = lower value
[70] = S. cerevisiae deletion strains, locus YNR052C, strain pop2, stronger effect = lower value
[71] = S. cerevisiae deletion strains, locus YOL006C, strain TOP1, stronger effect = lower value
[72] = S. cerevisiae deletion strains, locus YOL012C, strain htz1
[73] = S. cerevisiae deletion strains, locus YOL147C, strain pex11, stronger effect = lower value
[74] = S. cerevisiae deletion strains, locus YOR061W, strain CKA2, stronger effect = lower value
[75] = S. cerevisiae deletion strains, locus YOR069W, strain VPS5, stronger effect = lower value
[76] = S. cerevisiae deletion strains, locus YOR136W, strain idh2, stronger effect = lower value
[77] = S. cerevisiae deletion strains, locus YOR144C, strain elg1, stronger effect = lower value
[78] = S. cerevisiae deletion strains, locus YOR184W, strain ser1, stronger effect = lower value
[79] = S. cerevisiae deletion strains, locus YOR316C, strain cot1, stronger effect = lower value
[80] = S. cerevisiae deletion strains, locus YPL055C, strain LGE1, stronger effect = lower value
[81] = S. cerevisiae deletion strains, locus YPL241C, strain CIN2, stronger effect = lower value
[82] = S. cerevisiae deletion strains, locus YPR119W, strain clb2, stronger effect = lower value
[83] = S. cerevisiae deletion strains, locus YPR141C, strain kar3, stronger effect = lower value
[84] = S. cerevisiae deletion strains, locus YPR163C, strain tif3, stronger effect = lower value
[85] = S. cerevisiae deletion strains, locus YPR167C, strain met16, stronger effect = lower value
[86] = S. cerevisiae deletion strains, strain wtn01, stronger effect = lower value

Measured: normalized growth

COc1ccc(-c2coc3cc(OC)cc(O)c3c2=O)cc1
active: [45] 0.898 | [69] 0.805 | [78] 0.872
inactive: S. cerevisiae deletion strains, locus YAL013W, strain DEP1, stronger effect = lower value 0.962 | [1] 0.862 | [2] 0.98 | [3] 0.966 | [4] 0.959 | [5] 0.91 | [6] 0.98 | [7] 0.982 | [8] 0.968 | [9] 0.96 | [10] 0.96 | S. cerevisiae deletion strains, locus YDR150W, strain NUM1, stronger effect = lower value 0.991 | [11] 0.983 | [12] 0.922 | [13] 0.957 | [14] 0.967 | [15] 0.982 | [16] 0.958 | [17] 0.967 | [18] 0.933 | [19] 0.978 | [20] 0.955 | [21] 0.976 | [22] 0.952 | [23] 0.94 | S. cerevisiae deletion strains, locus YGR229C, strain SMI1, stronger effect = lower value 0.924 | [24] 0.768 | [25] 0.972 | [26] 0.935 | [27] 0.976 | [28] 0.967 | [29] 0.957 | [30] 0.975 | [31] 0.905 | [32] 0.969 | [33] 0.97 | [34] 0.907 | [35] 0.986 | [36] 0.975 | [37] 0.972 | [38] 0.911 | [39] 0.951 | [40] 0.919 | [41] 0.989 | [42] 0.982 | [43] 0.982 | [44] 0.979 | [46] 0.971 | [47] 0.974 | [48] 0.969 | [49] 0.959 | [50] 0.957 | [51] 0.977 | [52] 0.859 | [53] 0.969 | [54] 0.889 | [55] 0.975 | [56] 0.94 | [57] 0.974 | [58] 0.96 | [59] 0.94 | [60] 0.967 | [61] 0.81 | [62] 0.977 | [63] 0.994 | [64] 0.995 | [65] 0.923 | [66] 0.968 | [67] 0.973 | [68] 0.928 | S. cerevisiae deletion strains, locus YNL322C, strain KRE1, stronger effect = lower value 0.985 | [70] 0.968 | [71] 0.863 | [72] 1.51 | [73] 0.969 | [74] 0.996 | [75] 0.984 | [76] 0.971 | [77] 0.975 | [79] 0.96 | [80] 0.92 | [81] 0.987 | [82] 0.972 | [83] 0.99 | [84] 0.973 | [85] 0.97 | [86] 0.944 | S. cerevisiae strains, strain wild type, stronger effect = lower value 0.963

COc1cc(O)c2c(=O)c(-c3ccc(O)cc3)coc2c1
active: [1] 0.832 | [7] 0.859 | [9] 0.84 | [10] 0.873 | [12] 0.886 | [14] 0.842 | [17] 0.891 | [18] 0.853 | [20] 0.881 | [21] 0.874 | [22] 0.835 | [23] 0.817 | [24] 0.612 | [25] 0.916 | [28] 0.899 | [29] 0.894 | [30] 0.845 | [34] 0.73 | [38] 0.771 | [39] 0.859 | [45] 0.73 | [46] 0.58 | [49] 0.552 | [50] 0.866 | [51] 0.872 | [52] 0.701 | [53] 0.823 | [54] 0.61 | [56] 0.865 | [59] 0.862 | [60] 0.884 | [65] 0.809 | [68] 0.894 | [69] 0.816 | [71] 0.489 | [73] 0.877 | [77] 0.918 | [78] 0.756 | [86] 0.841
inactive: [2] 0.973 | [3] 0.952 | [4] 0.89 | [5] 0.782 | [6] 0.942 | [8] 0.972 | [11] 0.853 | [13] 0.943 | [15] 0.93 | [16] 0.944 | [19] 0.935 | [26] 0.947 | [27] 0.959 | [31] 0.818 | [32] 0.964 | [33] 0.938 | [35] 0.984 | [36] 0.947 | [37] 0.894 | [40] 0.88 | [41] 0.969 | [42] 0.948 | [43] 0.948 | [44] 0.961 | [47] 0.913 | [48] 0.946 | [55] 0.947 | [57] 0.942 | [58] 0.954 | [61] 0.642 | [62] 0.891 | [63] 0.96 | [64] 0.941 | [66] 0.957 | [67] 0.94 | [70] 0.919 | [72] 1.29 | [74] 0.936 | [75] 0.94 | [76] 0.946 | [79] 0.945 | [80] 0.791 | [81] 0.97 | [82] 0.962 | [83] 0.967 | [84] 0.93 | [85] 0.942
